# In all, about 310,000 compounds went through this assay and about 17,000 (5.5%) were called active. Roughly 11% stayed inconclusive and do not appear here. Calls follow the shape of the dose curve; as a rule, active = well fitted inhibition curve with a large enough effect; inconclusive = small, poorly fitted or top-dose-only effect, or effect the other way; inactive = no such curve, though single readings can be large or run the other way. This excerpt belongs to a sample that is enriched for actives.
# Target: Nuclear receptor ROR-gamma (Mus musculus) (UniProt P51450)
# Assay: qHTS for inhibitors of ROR gamma transcriptional activity; also: nearly all actives have a fitted effect of over 60% in size
# Conditions: Drosophila S2 Gal4-RORgamma UAS-luciferase reporter, 20 h; series mostly up to 53.6 µM; activity change, negative = inhibition: at the top concentration
# Source text: NIH Molecular Libraries Probe Production Network [MLPCN] NIH Chemical Genomics Center [NCGC] MLPCN Grant: R03 DA026211-01 Assay Provider: Dan Littman, New York University Assay Overview: The retinoic acid-related orphan receptor (ROR) gamma is a transcription factor that has a central role in the differentiation of Th17 cells, a subset of T helper cells that secrete the inflammatory cytokines IL-17, IL-17F, and IL-22. Th17 cells have been implicated in graft versus host disease, autoimmune disease and asthma. ROR gamma is induced in naive T helper cells in the presence of TGF-beta combined with IL-6, IL-21, or IL-23, and thereafter directs the expression of the Th17 lineage cytokines. To study the mechanism of action of ROR gamma, an insect cell-based assay was screened. This Drosophila Schneider cell line was stably transfected with two vectors: a gene expressing a fusion of the Gal4 DNA binding domain and ROR gamma transactivation domain under the control of the metallothionine promoter and a Photinus luciferase reporter regulated by the Gal4 binding site enhancer, UAS. […] Small molecule inhibitors of ROR gamma activity are detected by a decrease in luciferase reporter activity.
# Assay Protocol Summary: For screening, 600 cells in 4 uL/well were dispensed into white solid 1536-well plates (Grenier) using a solenoid-based dispenser. Following transfer of 23 nL compound or DMSO vehicle by a pin tool, the plates were incubated 1 hr at ambient temperature, and 1 uL/well copper sulfate (700 uM final concentration) was added. The plates were centrifuged 15 s at 1000 RPM and incubated 20 hr at ambient temperature. After addition of 1.5 uL Photinus luciferase detection reagent, the plates were incubated 10 min at ambient temperature and then read by an ViewLux (Perkin Elmer) to detect luminescence. Keywords: NIH Roadmap, MLPCN, MLI, MLSMR, qHTS, NCGC, qHTS, nuclear hormone receptor, retinoic acid-related orphan receptor, ROR gamma
# % is scaled to controls: 0 for no effect and ±100 for the full control effect; potency is read from the fitted curve at half-maximal effect.
# Nuclear receptor ROR-gamma (Mus musculus), sequence (P51450 whole entry, looked up): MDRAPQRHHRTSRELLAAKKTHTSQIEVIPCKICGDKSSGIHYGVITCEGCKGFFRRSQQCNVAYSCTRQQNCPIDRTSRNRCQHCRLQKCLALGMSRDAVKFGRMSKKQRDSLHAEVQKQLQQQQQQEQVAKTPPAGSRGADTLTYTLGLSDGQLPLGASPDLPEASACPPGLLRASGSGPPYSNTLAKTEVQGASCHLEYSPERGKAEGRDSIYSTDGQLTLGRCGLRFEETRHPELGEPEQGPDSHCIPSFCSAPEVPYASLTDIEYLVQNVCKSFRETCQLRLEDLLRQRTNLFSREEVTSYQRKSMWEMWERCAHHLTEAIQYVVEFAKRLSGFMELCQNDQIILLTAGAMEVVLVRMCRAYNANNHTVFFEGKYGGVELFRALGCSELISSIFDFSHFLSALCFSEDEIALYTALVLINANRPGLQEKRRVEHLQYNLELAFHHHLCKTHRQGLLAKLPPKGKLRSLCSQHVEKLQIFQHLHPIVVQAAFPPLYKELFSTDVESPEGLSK
SMILES,"activity change, negative = inhibition",Potency
COc1cc(OC)c(S(=O)(=O)Nc2ccccc2C(=O)O)cc1S(=O)(=O)Nc1ccccc1C(=O)O,21.8% (inactive),
O=C(Nc1nncs1)c1ccccc1NS(=O)(=O)c1cccs1,24.2% (inactive),
Cc1ccccc1-c1n[nH]c(=S)n1C,,2.82 µM (active)
CC(=O)Nc1ccc(S(=O)(=O)N(C)CC(=O)NCCC2=CCCCC2)cc1,-2.84% (inactive),
Cc1c(NC(=O)CSc2cccc3cccnc23)c(=O)n(-c2ccccc2)n1C,,7.94 µM (active)
Cc1cccc(NC(=O)c2cccnc2Cl)n1,7.82% (inactive),
CCOc1cc(/C=C2\C(=N)N3N=C(C)SC3=NC2=O)ccc1OCCOc1ccccc1,26.8% [at 1.91 µM] (inactive),
NCCCCCC(=O)N/N=C/c1ccc2nccnc2c1,-16.1% (inactive),
Cc1ccc2c(=O)cc(C(=O)NCCc3ccc(S(N)(=O)=O)cc3)oc2c1C,-29% (inactive),
O=C(c1cc(COc2ccc(F)c(F)c2)on1)N1CCOCC1,37% (inactive),
COc1ccc(NC(=O)CN2C(=O)COc3ccc(S(=O)(=O)N4CCOCC4)cc32)cc1,0.317% (inactive),
Cc1cc(C(=O)COC(=O)C2CC2)c(C)n1-c1ccc(F)cc1,6.95% (inactive),
Cc1cc(/C=N/n2cnnc2)c(C)n1-c1cccc(C(=O)O)c1,-25.7% (inactive),
CCOc1ccc(N(CC)S(=O)(=O)c2cccc3nsnc23)cc1,-23.8% (inactive),
CCN1/C(=C/C(=S)Nc2ccccc2)Sc2ccccc21,,3.16 µM (active)
NC(=O)c1c(NC(=O)CSc2nc(N)cc(=O)[nH]2)sc2c1CCCC2,11.5% (inactive),
COc1cc(NS(=O)(=O)c2ccc(N/C=C(\C=O)c3nc4cc(Cl)ccc4o3)cc2)nc(OC)n1,,14.1 µM (active)
CC1CCCCC1NC(=O)/C(C#N)=C/C=C/c1ccccc1[N+](=O)[O-] (stereo not drawn),,8.91 µM (active)
O=[N+]([O-])c1ccc(N2CCSCC2)cc1O,11.6% (inactive),
CN(CC(=O)Nc1ccccc1[N+](=O)[O-])Cc1ccc(Br)cc1,16% (inactive),
Cc1cc(C)nc(N/N=C/c2ccc([N+](=O)[O-])o2)n1,-25.4% (inactive),
O=C(N/N=C/c1ccc(O)cc1)/C(=C/c1ccc([N+](=O)[O-])cc1)NC(=O)c1ccccc1,4.46% (inactive),

SMILES,"activity change, negative = inhibition",Potency
CC1CC(C)CN(C(=O)CCNC(=O)Cn2cnc3ccccc3c2=O)C1 (stereo not drawn),19% (inactive),
CN=C1S/C(=C\c2c(OC)cc(OC)cc2OC)C(=O)N1C,-16.9% (inactive),
COc1ccc(-c2noc(CCCC(=O)NC3CCCC3)n2)cc1OC,-9.96% (inactive),
Cc1nc2ccccc2cc1OCc1ccc(F)cc1,9.31% (inactive),
COc1cc(CC(=O)N2CCC(n3nccc3NC(=O)C3CC3)CC2)cc(OC)c1OC,-6.83% (inactive),
COc1ccc(S(=O)(=O)NCCc2cc3ccc(C)c(C)c3[nH]c2=O)cc1,9.72% (inactive),
O=C(N/N=C\C1CC=CCC1)c1ccc(Br)o1 (stereo not drawn),-8.11% (inactive),
Cc1cc(/C=C2\SC(=O)N(C)C2=O)c(C)n1-c1cccc(C(=O)O)c1,20.7% (inactive),
C=CCN1CCN(C(=O)CCCc2ccccc2)CC1,,5.62 µM (active)
CCOc1cccc(/C=N/NC(=S)NCCN2CCOCC2)c1O,,1.41 µM (active)
C=CCN1C(=O)C2(OCCCO2)c2cccc(Cl)c21,8.79% (inactive),
Cc1ccc(Oc2ccc3c(c2)C(=O)N(c2cccc4cccnc24)C3=O)cc1,-9.24% (inactive),
Cc1cccc(C)c1NC1=NC(=S)N(c2ccc(N(C)C)cc2)C1(C)C,,14.1 µM (active)
C/C(=N\NC(=O)Cc1ccccc1[N+](=O)[O-])c1cccnc1,26.2% (inactive),
CCC(=O)Nc1ccc(-c2ccc(N3CCCCC3)nn2)cc1,,4.47 µM (active)
CCOC(=O)CNC(=O)CSc1ncccc1-c1nc2ccccc2[nH]1,43.9% (inactive),
COc1ccc2nc(Nc3nc4cc5c(cc4s3)OCCO5)sc2c1,,12.6 µM (active)
CC(=O)c1ccc(N2CCN(S(=O)(=O)c3ccc4c(c3)CC(=O)N4C)CC2)cc1,25.1% (inactive),
COc1ccc(N2C(=O)CNC2=S)cc1,-0.234% (inactive),
CCN(CC)c1ccc(C(=O)Nn2c(C)nc3ccccc3c2=O)cc1,-16.6% (inactive),
COc1cccc2sc(N(CCCN(C)C)C(=O)CCS(=O)(=O)c3ccccc3)nc12,,11.2 µM (active)
CC12CN(Cc3ccccc3)CC(C)(CN(Cc3ccccc3)C1)C2=NO,2.79% (inactive),

SMILES,"activity change, negative = inhibition",Potency
CCC(C(=O)NC1CCCCC1)N(C(=O)c1snc(C(N)=O)c1N)c1ccc(OC)cc1OC (stereo not drawn),16.7% (inactive),
Cc1cc(-c2csc(N)n2)c(C)n1Cc1ccccc1,13.5% (inactive),
CCCCNC(=O)C1(O)c2ccccc2NC(=O)N1c1ccc(Cl)cc1 (stereo not drawn),0.468% (inactive),
Cc1onc(C(=O)NN)c1C(=O)N1CCN(C(c2ccccc2)c2ccccc2)CC1,-15% (inactive),
N#Cc1ccc(/C=C2\CCn3c2nc2cc(C(=O)O)ccc2c3=O)cc1,38.3% (inactive),
CCC1Sc2ccc(S(=O)(=O)CCC(=O)NCc3cccs3)cc2NC1=O (stereo not drawn),20.9% (inactive),
CCN(CC)C(=O)N(CC)Cc1ccccc1,-2.25% (inactive),
COc1cc(/C=N\NC(=O)c2nonc2N)c(OC)cc1Br,-6.29% (inactive),
CN(C)c1nc(Nc2ccc(Cl)c(Cl)c2)nc(N(C)C)n1,22% (inactive),
COc1ccc(Cn2c(=S)[nH]c3cc(C(=O)NCCCN4CCOCC4)ccc3c2=O)cc1,-17.8% (inactive),
COc1cccc(/C=C2\C=C(c3ccc(C)cc3)OC2=O)c1OC(C)=O,-1.83% (inactive),
Clc1ccccc1-c1cc(NCCN2CCOCC2)ncn1,-6.31% (inactive),
O=C(N/N=C/c1cccc2cccnc12)[C@H]1C[C@@H]1c1ccccc1,,3.55 µM (active)
C=CCn1c(CNS(=O)(=O)c2ccc(Br)cc2)nnc1SC,2.64% (inactive),
CC(C)C[C@@H](COc1ccccc1)N1CCN(CC(C)C)CCC1=O,5.12% (inactive),
O=c1cc(-c2ccc(O)cc2)oc2c(-c3cc(-c4cc(=O)c5c(O)cc(O)cc5o4)ccc3O)c(O)ccc12,5.83% (inactive),
Cc1cc(OCC(=O)Nc2c(C)n(C)n(-c3ccccc3)c2=O)ccc1[N+](=O)[O-],16.1% (inactive),
O=C(CCc1nc2ccccc2c(=O)[nH]1)OCC(=O)c1cccc(Cl)c1,-5% (inactive),
CC(C)(C)c1nnc(N/N=C/c2ccc(O)cc2)n(N)c1=O,,1.26 µM (active)
CC(C)(C)c1ccc(C(=O)N2CCN(CCNC(=O)C(=O)Nc3ccc(F)cc3)CC2)cc1,42.6% (inactive),
Cc1ccnc(NS(=O)(=O)c2ccc(NC(=O)c3oc4ccccc4c3C)cc2)n1,44.6% (inactive),
CC1=NN(C(N)=S)C(=O)C1N=Nc1cc(Cl)ccc1Cl (stereo not drawn),,1.41 µM (active)

SMILES,"activity change, negative = inhibition",Potency
Cc1ccc(S(=O)(=O)N(CC(=O)Nc2cccnc2)c2ccc(Br)cc2)cc1,44.3% (inactive),
CCCCNC(=O)CCn1c(=S)[nH]c2cc3c(cc2c1=O)OCO3,-20.7% (inactive),
CCOc1ccc2[nH]c(=O)c(CN(CCCO)S(=O)(=O)c3ccc(F)cc3)cc2c1,12.8% (inactive),
CCn1c(SCC(=O)NNC(=O)c2ccc(OC)cc2)nnc1C(C)C,-32.5% (inactive),
c1ccc(-c2nnc3n2NC(c2ccc4c(c2)OCO4)S3)cc1 (stereo not drawn),,7.94 µM (active)
Cc1onc(-c2ccccc2)c1C(=O)N1CCOCC1,-18.9% (inactive),
CCCOc1ccc(N/C=C/C(=O)C(C)(C)C)cc1,44.4% (inactive),
CN(C)CCCn1c(SCc2ccc(Cl)cc2)nnc1-c1ccncc1,9.2% (inactive),
O=S(=O)(c1ccccc1)c1nc(Cc2ccccc2)oc1N1CCOCC1,-3.36% (inactive),
CC(=O)c1ccc(NC(=S)NC(=O)CC(C)C)cc1,,12.6 µM (active)
CC(C)c1ccc(/C=C2\NC(=O)NC2=O)cc1,33.9% (inactive),
Cc1ccc(-c2nc(CSCC(=O)NC3CCN(Cc4ccccc4)CC3)c(C)o2)cc1,-2.39% (inactive),
S=C(NCCc1ccccc1)NCc1ccccc1Cl,,7.94 µM (active)
O=C(CN1CCCCCC1)Nc1ccc(S(=O)(=O)N2CCCCC2)cc1,-0.816% (inactive),
O=C(Nc1cn(-c2ccccc2)nc1-c1ccccc1)c1ccccc1,28.8% (inactive),
CC1CCCN(S(=O)(=O)c2ccc(C(=O)Nc3nnc(-c4ccncc4)o3)cc2)C1 (stereo not drawn),52.2% (inactive),
Cc1nn(C)cc1S(=O)(=O)N1CCN(c2ccc(F)cc2)CC1,-15.6% (inactive),
COC(=O)CNC(=O)c1ccc(OC2CCN(C(=O)C3CC3)CC2)cc1,9.4% (inactive),
O=C(Nc1cccc(Cl)c1)Nc1nnc(-c2ccccc2)o1,-9.93% (inactive),
O=C(Nc1ccccc1)c1ccco1,-3.1% (inactive),
Cc1ccc(S(=O)(=O)CC(=O)Nc2nnc(C)s2)cc1,6.36% (inactive),
CSCCC(Nc1nc2ccccc2s1)C(=O)O (stereo not drawn),-22.4% (inactive),

SMILES,"activity change, negative = inhibition",Potency
Cc1ccc(C(=O)Nc2nnc(-c3cccs3)s2)cc1C,1.53% (inactive),
Cc1ccccc1N/C(SCc1ccc(Cl)cc1)=C(/C#N)C(N)=O,33.9% (inactive),
CCOC(=O)CCCN1CC(O)=C(c2nc3ccccc3s2)C1=N,20.7% (inactive),
Nc1nnnn1/N=C/c1cccc(Br)c1,6.51% (inactive),
CCC(=O)Nc1ccc(C(=O)Nc2cc(C)on2)cc1,-13.3% (inactive),
COc1ccc(-c2cc(C(F)(F)F)nc(S(C)(=O)=O)n2)cc1OC,,1.78 µM (active)
Cc1ccc(S(=O)(=O)N/N=C(\c2ccccc2)C2CC2)cc1,-14.4% (inactive),
CC(=C/c1ccccc1)/C=N/NC(=O)c1cc(C)oc1C,,7.08 µM (active)
COc1ccc(Cc2nc3ccc(C(=O)N4CCC(N(C)C)C4)cc3o2)cc1 (stereo not drawn),6.86% (inactive),
COc1ccc(CCNC(=O)c2cnc(Cl)c(Cl)c2)cc1,-3.9% (inactive),
OCCNc1nc2ccccc2[nH]1,-8.36% (inactive),
COc1ccc(C(C(=O)NC2CCCCC2)N(C(=O)c2snc(C(N)=O)c2N)c2ccccc2OC)cc1 (stereo not drawn),44.1% (inactive),
Cc1n[nH]c(=O)n1-c1ccc(C(C)C)cc1,0.121% (inactive),
Cc1coc(C)c1C(=O)CC1(O)C(=O)N(C)c2ccc(Cl)cc21 (stereo not drawn),12.2% (inactive),
COc1cc2[nH]c(=O)n(Cc3ccc(C(=O)NC4CCN(Cc5ccccc5)CC4)cc3)c(=O)c2cc1OC,6.06% (inactive),
C/C(N)=C(/C#N)C(=O)COC(=O)C1=NN(c2ccccc2)C(=O)CC1,10.9% (inactive),
S=c1nc(C23CC4CC(CC(C4)C2)C3)nc2sccn12,,7.94 µM (active)
COc1ccccc1OCCn1c(SCC(N)=O)nc2ccccc21,17.5% (inactive),
C=CCNC(=O)COc1coc(CN2CCN(Cc3ccccc3)CC2)cc1=O,11.3% (inactive),
O=C(Cc1ccccc1)Nc1cccc(NC(=O)c2ccccc2)c1,28.4% (inactive),

# Source: PubChem BioAssay AID2551 (National Center for Advancing Translational Sciences (NCATS), 2010)
